To fix the notation:
B1: GBRAP_52_6037 (protein)
chain: MREKMREKAEEIVKLVLEGKLEEAEKLIRELVETLSEEELLLLGEELARIAREAPEEELDAILEAAFILADELIEGGYEEVLADEIEARVTRAAVERLER
B2: GBRAP_11_2679 (protein)
chain: KKEQLKKIAEIAKELAEAIEKLLKEGVDNEKLLKEIKKLLKELKELAEKYADEGLKTLAEIAAELFEEALANPENAEHYLELLLAAVRVLLANVEEEIDE
B3: GBRAP_52_6366 (protein)
chain: DLEEAVKLLREAVKAVLEGKEEEAEKILKEIVENFSEETILEAARRLAEELLEKSLEEAEAFLEAAIMLADILEEAGKSEVVGDEIEAIAARTLMEIRER
B4: GBRAP_11_2721 (protein)
chain: KAEKLKALAEKAEALAEKVEKLIKEGPKKEEIKKLAEEVEKLREEAKKIGASEDVLKTLDIAAENLKKAIEDPSNVEEHLKNAAAALRVAAGQLLLEAEE
B5: GBRAP_160_4055 (protein)
chain: AEEKERLIADVDAAEAAILAVIDEEGAEAAAVMADGEFGAIIMEAAELPTASDELVDALEAIRDALVAGLRANAAASPAELKALVRAAAAAAKEAIKKHY
B6: GBRAP_160_4135 (protein)
chain: SEELEKLIKEIKEIGEEALEMIEGETPENAKVIARVALGDIVMLVESNDAISEETEDEIGKIADEAEATLKANPDLTVEEIKALLKEATEKVVEIIEKEK
B7: GBRAP_52_6086 (protein)
chain: MEERLEALAREIAAAVAAGDREGALALIEEAIKELSVEEIRRLLRLAAERVAALGEDAHVLFVDLLDEAEDLMIKAGISEEDALLIVGDAEAALAKAVAA
B8: GBRAP_52_6087 (protein)
chain: MEERLEKLAKEIAEAVAAGKRDEALALMEKAIKELSVEEIKKLFKLAAELVAKLGEEAEELFVDLLDEAEDLLIEAGISEEDALLIVGDAEAALAKAVAA
B9: GBRAP_160_4202 (protein)
chain: EEKVKKIIEELKEETEEVIKLLDEVSVEEAAVFAEVEFGSVLMLAVELGIENDEILDVIDEAGDKIVKYLKENKDASVEELKKKIKEITEEAIKKIKELA
B10: GBRAP_39_5664 (protein)
chain: EEDEENELLFEYYLAKAEGYRIKEGISDEELIERGKELLKAIAKEHPEIKELVEELLKEVDKGDEDVGLAAAGIALDYLEGLPIEEIKEHLEKLLKYVKK
B11: GBRAP_184_5111 (protein)
chain: KLLEETIKANNKEELEKKLTEVVEKAVKEKADLLVIVEIPNLTPEMAEIIMDKVAKAKEAGIKNVLVEIVSDNLSDEVIDTIDKKAKEYGLTNVVLAMKE
B12: GBRAP_153_3948 (protein)
chain: SMESKEKLEKAKKLIEKIKKSEDPTEYIKELAKLLASMNLEERLEVAKEFNSLSEETVYKIFLTLATEEGFSVEELLELTTELNEEQQAAALKAIVEAQK
B13: GBRAP_39_5630 (protein)
chain: EEEEELELLESLAEADLAKREVETGLPAEELYAELLARAREAAADDPELLALIERLAALAEEHGPEARERLAAAMAAYLAGLPKEDIKRLLTALIEELEA
B14: GBRAP_48_5830 (protein)
chain: MKIDLEKLEALVKETVEEMKELYEEAKKEGLSDEDILKMIKAELGDLALELEEEGYTKAADYLLERENRDELAKKLLELFKEGKYEEAYEYLLKKLKEAE
B15: GBRAP_160_4617 (protein)
chain: SSKIEELKKFVKEEFEEAKEMIEGETPEQRAAIVDVTIGEIILEAEELEVVSDESLEKIDEIGDELVETILENPDLTEEEVKELIDEAEKKIIEIIEEDE
B16: GBRAP_160_4619 (protein)
chain: SEKVEELKKFVEEEFEETKEMIVGQTPEERAAIVDVTIGEIILEAEELEVVSDETLDEIDEIGDELVETILANPDLTDEEIKALIDEAREKIIALIEKDE
B17: GBRAP_53_6397 (protein)
chain: SAATIAALLAELRALIAEVDADPTLDPEEVAARAGELLRAAVAAGAPAAELTALARELAAAVAARGLGVEVGTRLAATAAAAGAEEVAAVFTEAAVEDLE
B18: GBRAP_26_5497 (protein)
chain: FLEEILEELRREIKEILKDESPELQAAVIATAEDLLLEADEEIEENAEDEEKIKEAIEKAVEEMRKELERFGLSEEKIEKIVEALRRALEKVAERIKEEA
B19: GBRAP_52_5995 (protein)
chain: SAARIEAVAREIVALVLAGDREGARALIRKAFRELSDEEIVEMVRLATRLLMEDPRATDEDIRTFIDLVLDTAEEEGLDEETIADIIGAIATAIKEAELK

Over roughly 4,500 sequences, “median log2 fold change of GCK-ALFA target abundance (FLAG IP / Myc IP barcode read proportion)” has its median near 0.078; the lowest 2% begin near -0.6. Many of the other results were omitted from the sample, so the lowest values are more common in it than they were.

GABARAP, O95166, sequence (O95166 whole entry, the tested form may be a part): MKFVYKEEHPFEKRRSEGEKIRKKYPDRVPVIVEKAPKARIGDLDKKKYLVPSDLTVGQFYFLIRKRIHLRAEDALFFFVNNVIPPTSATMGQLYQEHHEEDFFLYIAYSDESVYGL

The assay has as its target GABARAP, O95166. Kind of assay: median log2 fold change of GCK-ALFA target abundance (FLAG IP / Myc IP barcode read proportion) (log2 ratio); each designed protein is fused to an ALFA-tag nanobody in HEK293 cells to bring the named protein to FLAG-tagged glucokinase (GCK); Myc marks an untargeted standard; higher = target protein stabilised (more abundant). The note with it: target protein: 3xFLAG-MCP-GCK-ALFA reporter; HEK293 landing pad (RPLP). Summed up: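 Sequencing of reverse-transcribed, amplified circular RNA barcodes from anti-FLAG and anti-Myc immunoprecipitates provided the readout for an ALFA-nanobody-fused binder library recombined into HEK293 landing-pad cells. Those cells were induced with 2 μg mL^−1 doxycycline, transfected with a plasmid expressing a FLAG-tagged target and a Myc-tagged standard, and lysed after 48 h. Target abundance is the per-binder median log2 ratio of FLAG to Myc barcode read proportions. Only barcodes at a proportion of ≥10^−7 in both replicates and binders with ≥3 barcodes per replicate were kept, with a 10^−6 pseudocount added before the two replicates were pooled.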
B1: the “median log2 fold change” value was -0.655. The same measure for B2: -0.169; for B3: -0.214.

As for B4, the “median log2 fold change” value is 0.0939. The same measure for B5: 0.183; for B6: -0.387; for B7: -0.626.

For the molecule B8, the “median log2 fold change” value is -0.234. For B9, the “median log2 fold change” value was -0.374. Turning to B10, the “median log2 fold change” value amounted to 0.132. Consider B11, for which the “median log2 fold change” value is 0.326. Consider B12, for which the “median log2 fold change” value amounted to 0.294. To B13 belongs 0.159. As to B14, the “median log2 fold change” value was 0.224. The same measure for B15: -0.294. To B16 belongs -0.678. With B17, the “median log2 fold change” value came out at 0.226. On to B18, for which the “median log2 fold change” value came out at 0.312. To B19 belongs -0.964.

The record behind these values is the supplement of paper PMC12632987.
